The list is not random: actives were taken first. Their share in the collection is about 7.4%.
ELG1 genotoxic = qHTS screen for small molecules that induce genotoxicity in human embryonic kidney (HEK293T) cells expressing luciferase-tagged ELG1; HEK293T ELG1-luciferase reporter, luminescence, 16 h; Potency, µM (highest dose often 46 µM), for inactives: at the top dose activity change, positive = activation, actives largely listed as activators; actives 1.3% (n = 330,000); further: % of control where 0% means no effect; nearly all actives have a fitted effect of over 60% in size
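Genotoxicity was scored as increased ELG1-luciferase reporter signal, measured by ONE-Glo luminescence (30 min, room temperature). Compound or vehicle exposure of the HEK293T reporter cells lasted 16 hr at 37°C.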
SMN2 splice up = qHTS Assay for Enhancers of SMN2 Splice Variant Expression; HEK293 SMN2-luciferase splicing reporter, luminescence, 30-36 h; Potency, µM (top dose mostly 46.1 µM), for inactives: at the highest dose activity change, positive = activation, actives largely listed as activators; actives 2.8% (n = 210,000); AID 1458, 2008; further: % of control where 0% means no effect; nearly all actives have a fitted effect of over 55% in size
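HEK293 cells carry an SMN2 […]–luciferase reporter in which exon 7 inclusion puts luciferase in frame. Cells were plated 10-12 h before compound addition, then incubated 30-36 h at 37C. ONE-Glo luminescence was read; sodium butyrate at 4.5 mM final served as control.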
FLuc modulator = qHTS profiling assay for firefly luciferase inhibitor/activator using purifed enzyme and Km concentrations of substrates (counterscreen for miR-21 project); purified FLuc, Km substrates, luminescence inhibition; Potency, µM (top dose mostly 57.5 µM), inactives show at the highest dose activity change, negative = inhibition, hits mostly inhibitors; actives 6.9% (n = 360,000);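 further: plate controls were vehicle for no effect and reference inhibitor for full effect; nearly all actives have a fitted effect of over 55% in size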
Target sequence (P08659 whole entry, looked up): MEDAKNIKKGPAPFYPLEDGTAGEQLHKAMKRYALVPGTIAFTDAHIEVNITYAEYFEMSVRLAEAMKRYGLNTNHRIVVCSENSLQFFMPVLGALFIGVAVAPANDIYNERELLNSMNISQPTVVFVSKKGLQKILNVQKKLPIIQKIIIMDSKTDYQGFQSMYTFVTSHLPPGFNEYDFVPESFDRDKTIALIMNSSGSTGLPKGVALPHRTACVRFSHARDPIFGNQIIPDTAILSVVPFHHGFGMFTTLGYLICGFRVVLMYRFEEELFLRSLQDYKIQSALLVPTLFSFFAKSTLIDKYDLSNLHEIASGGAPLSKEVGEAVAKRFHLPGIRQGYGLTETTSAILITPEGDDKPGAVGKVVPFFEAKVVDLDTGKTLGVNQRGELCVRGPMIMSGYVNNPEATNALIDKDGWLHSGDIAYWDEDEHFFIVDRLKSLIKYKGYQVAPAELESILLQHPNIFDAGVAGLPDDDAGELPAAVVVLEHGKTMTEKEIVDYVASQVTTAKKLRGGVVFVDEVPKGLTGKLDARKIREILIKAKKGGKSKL
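Purified P. pyralis luciferase, 10 nM final, with Km-level 10 uM D-luciferin and 10 uM ATP in 50 mM Tris acetate pH 7.5, 10 mM Mg acetate, 0.01% Tween-20, 0.05% BSA; 6-point qHTS titration about 60 µM downward; luminescence read.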
Rab9 prom act = qHTS Assay for Rab9 Promoter Activators; Huh7 Rab9 promoter-luciferase reporter, luminescence, 24 h; Potency, µM (series often up to 9.22 µM), for inactives: top-dose activation, negative = inhibition, most hits filed as activators; actives 2.8% (n = 320,000); AID 485297, 2010; further: % of control where 0% means no effect; nearly all actives have a fitted effect of over 60% in size
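Stable Rab9-luc Huh7, 1500 cells/well, 2 h settle; cmpd in DMSO, 24 h, 37 °C/5% CO2; luciferase reagent 10 min RT; luminescence.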
NPC1 prom act = qHTS Assay for NPC1 Promoter Activators | Huh7 NPC1 promoter luciferase reporter, 24 h | Potency, µM (series often up to 9.22 µM), for inactives: at the top dose activation, usual class: activators | actives 2.4% (n = 320,000); further: % of control where 0% means no effect; nearly all actives have a fitted effect of over 60% in size
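Quantitative HTS used a cell-based reporter: Huh7 cells stably bearing the NPC1 promoter upstream of luciferase were treated with compounds for 24 h, and promoter activation was read as luminescence.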
The depositor's hits bear a star; ? = inconclusive; . = no result given; [ ] = dose if it differs, or a comment. The call rests on the fitted dose curve; in most records, active means well fitted curve in the direction sought with a large enough effect; inconclusive means small, poorly fitted or top-dose-only effect, or another doubt; inactive means no such curve, though single readings can be large; an effect the other way counts as inactive or inconclusive. Potency means the concentration at half of the fitted maximal effect.

SMILES	ELG1 genotoxic	SMN2 splice up	FLuc modulator	Rab9 prom act	NPC1 prom act
Cc1ccccc1CNC(=O)Cn1ncn2nc(-c3cccs3)cc2c1=O	.	.	-4%	.	.
O=C(/C=C/c1cccc(F)c1)N1CCc2ccccc21	1.8µM*	2.5µM*	0.85µM*	0.63µM*	1.1µM*
O=C(NC(=S)NC1CCCC1)c1ccccc1	?	.	17µM*	?	?
N#Cc1c(-n2ncnc2-c2cccc(Br)c2)sc2c1CCCCC2	.	-3%	3.4µM*	.	.
COc1ccc(C(=O)Nc2ccc(-c3nnn(CC(=O)N4CCN(C(=O)c5ccco5)CC4)n3)cc2)cc1	-7%	-13%	13µM*	1%	2%
O=C(Nc1nccs1)c1ccccc1Br	7%	.	?	27%	6%
CC(=O)N(CCC1(C(C)C)CCOC(C)(C)C1)C(C)c1cccs1 (centres undefined)	-8%	.	4%	-10%	13%
COc1cccc(N2CC(NC(=O)c3cc4ccccc4o3)CC2=O)c1 (centres undefined)	.	.	-7%	.	.
COC(=O)c1ccc(N2NC(=O)/C(=C/c3ccc(-c4ccc(Cl)c(C(=O)O)c4)o3)C2=O)cc1	2%	11%	11µM*	0%	0%
O=[N+]([O-])c1ccc(N/N=C/c2c[nH]c3ccccc23)cc1	15%	-10%	?	-2%	-2%
COc1ccc(NC(=O)CN2CCC(C)CC2)c([N+](=O)[O-])c1	16µM*	-1%	?	5%	13%
COc1cc(C)ccc1OCc1cc(C(=O)N2CCN(C)C[C@@H]2c2ccccc2)no1	3%	.	?	?	27%
COc1ccccc1NC(=O)N1CCCC1C(=O)NCc1ccccc1Cl (centres undefined)	-3%	.	1%	3%	-2%
N=c1oc2cc(O)ccc2cc1C(=O)Nc1ccc(Br)cc1	17%	.	2.7µM*	1.4µM*	1.8µM*
Cc1ccc2nc(NS(=O)(=O)c3ccc(Cl)cc3)c(Nc3ccc(C(=O)O)cc3)nc2c1	.	-23%	11µM*	.	.
CN1CCN(c2ncc3nc(-c4ccccc4)c(=O)n(-c4ccccc4)c3n2)CC1	.	-8%	.	.	.
O=C(c1cc(-c2ccncc2)nc2ccccc12)N1CCN(c2ccccn2)CC1	-10%	4%	?	-6%	-23%
Cc1ccccc1-c1ncnn1-c1sc2c(c1C#N)CCCCC2	.	-9%	0.34µM*	.	.
O=C(Nc1nnc(SCC(=O)N2CCCc3ccccc32)s1)c1ccc2ccccc2c1	?	11µM*	1.2µM*	2.8µM*	?
CCC(Oc1ccccc1)C(=O)Nc1ccc(-c2nnc(-c3ccco3)o2)cc1 (centres undefined)	11%	11µM*	-12%	?	?
O=c1c2c3c(sc2ncn1/N=C/c1cccnc1)CCCC3	10%	8%	15µM*	22%	-1%
O=C(NCc1ccccc1)c1ccccc1NC(=O)C1CCCCC1	-5%	.	-3%	1%	-1%
C=CCN(CC=C)c1cnn(-c2nc3ccccc3[nH]2)c(=O)c1Cl	?	.	6µM*	0.71µM*	2µM*
CCc1ccc2oc(-c3cccc(NC(=O)C(C)(C)Oc4ccc(Br)cc4)c3)nc2c1	.	5µM*	2.1µM*	.	.
CC(=O)c1cccc(NC(=O)COC(=O)c2ccc3c(c2)OCO3)c1	2%	.	3%	-1%	1%
SMILES	ELG1 genotoxic	SMN2 splice up	FLuc modulator	Rab9 prom act	NPC1 prom act
Cc1c(OCc2ccc([N+](=O)[O-])cc2)ccc2c3c(c(=O)oc12)CCC3	?	5.6µM*	?	1µM*	1.1µM*
Cc1csc(N/N=C/c2ccccn2)n1	12µM*	3.5µM*	2.1µM*	0.45µM*	4%
Cc1ccc(C(=O)O/N=C/c2c(C)nn(C)c2Cl)cc1	-3%	-1%	11µM*	-6%	-1%
O=C(Nc1ccc([N+](=O)[O-])cc1)c1ccc(S(=O)(=O)N2CCCC2)cc1	0%	.	2%	-9%	-3%
O=C1OCc2ccc(NC(=O)c3c(F)cccc3Cl)cc21	9%	.	-3%	18%	-3%
Cc1[nH]c2ccccc2c1C(=O)/C=C\c1ccccc1Cl	?	?	6µM*	?	?

High-throughput results from PubChem BioAssay.
